# According to PubChem BioAssay AID686978 (National Center for Advancing Translational Sciences (NCATS), 2013):
# Hit rate of the full screen: of about 420,000 compounds, about 64,000 (15%) were called active. Roughly 27% stayed inconclusive and do not appear here. Calls follow the shape of the dose curve; as a rule, active = well fitted inhibition curve with a large enough effect; inconclusive = small, poorly fitted or top-dose-only effect; inactive = flat fitted curve, though single readings scatter. These entries were drawn from the full list. Where a call stands in place of a potency, no number is given.
# Experiment: qHTS for Inhibitors of human tyrosyl-DNA phosphodiesterase 1 (TDP1): qHTS in cells in absence of CPT; also: nearly all actives have a fitted effect of over 55% in size
# Settings: DT40 Tdp1-/- hTDP1 cells, no CPT, ATP luminescence, 48 h; activity change, negative = growth inhibition: at 46.2 µM (top of the series)
# Outline: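 Cells were dispensed at 400 per well, compounds added by pin tool, plates incubated ≥48 hr at 37 °C, then CellTiter-Glo added for 30 min at room temperature before luminescence reading. Line: DT40 Tdp1-/- complemented with hTDP1; camptothecin omitted.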
# Potency is read from the fitted curve at half-maximal effect.
row,Structure (SMILES),Potency
1,O=C(c1ccc(F)cc1)C1CCN(CCCCc2ccccc2)CC1,26.6 µM (active)
2,COc1ccc(-c2nc3scc(CCNS(=O)(=O)c4cc(F)ccc4OC)n3n2)cc1OC,20.6 µM (active)
3,N#CCCN(CCC#N)c1nnc(-c2ccccc2)s1,inactive
4,c1cnc(N2CCN(c3ccc4ccccc4n3)CC2)nc1,18.4 µM (active)
5,Cc1cc2[nH]ncc2cc1NC(=S)NC(=O)c1ccccc1,18.4 µM (active)
6,CCOC(=O)/C(C#N)=C\c1c(C)cc(C)c(COC(C)=O)c1C,inactive
7,COc1ccc(NC(=O)CSc2nncc(=O)n2N)cc1OC,inactive
8,O=c1cc(CSc2ccc(Cl)cc2)nc(N2CCOCC2)[nH]1,inactive
9,COc1ccccc1NS(=O)(=O)c1ccc(C)c(C(=O)NNC(=O)c2csc(N3CCOCC3)n2)c1,inactive
10,CCCC12CN3CC(C)(CN(C1)C3c1ccccc1Cl)C2=O (stereo not given),inactive
11,CC(=O)N1C(=O)C2(Nc3ccccc3N2)c2ccccc21,inactive
12,Cc1ccc(C(=O)Cn2cccn2)cc1,inactive
13,Cn1c(Cc2csc(N)n2)nnc1SC/C=C/c1ccccc1,inactive
14,COc1ccc(CCNc2nc(C)cc(C)n2)cc1OC,inactive
15,CC1CCC2(CC1)NC(=O)N(CC(=O)c1cccn1C)C2=O (stereo not given),inactive
16,NNc1cccc(C=Cc2ccccc2)cc1=O,1.64 µM (active)
17,Cc1cc2c(C)nc(N/N=C/c3ccccc3)nc2o1,inactive
18,CCc1nnc(NC(=O)c2cc(S(=O)(=O)N3CCCCC3)ccc2C)s1,inactive
19,Cc1cccc(-n2c(Cc3cc(=O)[nH]c(=O)[nH]3)nnc2SC(C)C)c1,inactive
20,CCn1c(SCC(=O)NC2CC2)nnc1-c1ccncc1,inactive
21,COc1ccc(OC)c(NC(=O)C2CCN(S(=O)(=O)c3ccc(C)cc3)CC2)c1,inactive
22,CCOc1cc(C2C(C(=O)c3ccco3)=C(O)C(=O)N2Cc2ccccc2)ccc1O (stereo not given),inactive
23,COc1ccc(C)cc1-n1nnnc1SCc1nc2ccccc2c(=O)[nH]1,9.2 µM (active)
24,C/C(=N\Nc1ccc(S(N)(=O)=O)cc1[N+](=O)[O-])c1cccs1,inactive
25,c1cc(-n2cnnn2)ccc1NC1=NCCC1,inactive

row,Structure (SMILES),Potency
1,CCOC(=O)c1ccc(-n2c(CCC(=O)O)ccc2-c2ccccc2)cc1,inactive
2,COc1ccc(CN2CCOC2=O)cc1OC,inactive
3,Cc1c(Cl)cccc1NC(=O)[C@@]1(CC(=O)O)CC(/C=C/c2ccccc2)=NO1,inactive
4,CN1CCN(S(=O)(=O)c2cccc(C(=O)Nc3cccc(S(N)(=O)=O)c3)c2)CC1,inactive
5,CCOc1ccc(CNC(=O)C2CCCN(c3nnc(C)c4c(C)n(-c5ccccc5)nc34)C2)cc1 (stereo not given),18.4 µM (active)
6,O=C(c1cccs1)n1nc(NCc2ccccc2)nc1NCc1ccccc1,inactive
7,O=c1[nH]c(-c2cccs2)nc2ccccc12,inactive
8,NS(=O)(=O)c1ccc(CCNC(=O)NC2CCCCC2)cc1,inactive
9,O=C(COC(=O)CCc1ccc(S(=O)(=O)N2CCOCC2)cc1)Nc1cccc(Cl)c1,inactive
10,CN(c1ccccc1)S(=O)(=O)c1cc(C(=O)OCC(=O)N2CCN(C(=O)c3ccco3)CC2)ccc1Cl,23.1 µM (active)
11,COP1(=O)C[C@@H](O)[C@@H](O)[C@@H](COCc2ccccc2)O1 (stereo not given in full),inactive
12,c1ccc(Nc2nc(N3CCOCC3)c3ccccc3n2)cc1,16.4 µM (active)
13,COc1ccc(CCNC(=O)COC(=O)Cc2cc(OC)c(OC)c(OC)c2)cc1,inactive
14,CCOc1ccc(N2CC(c3nc4ccccc4n3CCOc3ccc(OC)cc3)CC2=O)cc1 (stereo not given),23.1 µM (active)
15,Cc1ccc(CNC(=O)CCC(=O)N2Cc3ccccc3Oc3ncccc32)cc1,inactive
16,CCN1CCc2nc(NC(=O)c3cc(F)c(F)cc3Cl)sc2C1,inactive
17,CN(C)C(CNC(=O)CCCOc1ccccc1)c1ccco1 (stereo not given),inactive
18,COc1ccc(CNC(=O)c2cc3c(=O)[nH]c4ccccc4c3s2)cc1,inactive
19,O=c1[nH][nH]c(C(F)(F)F)c1C=NCc1ccccc1Cl,inactive
20,COc1ccc(-c2[nH]nc3c2C(c2ccncc2)C(C#N)=C(N)O3)cc1 (stereo not given),inactive
21,O=C1/C(=C\c2cccnc2)CN(Cc2ccccc2)C/C1=C\c1cccnc1,1.64 µM (active)
22,C[C@@H]1NS(=O)(=O)c2cc(Cl)ccc2O[C@@H]1c1ccccc1,inactive
23,CN(Cc1ccccc1)C(=O)COC(=O)/C=C/c1ccc2c(c1)OCO2,inactive
24,COc1ccccc1-c1nnc(NC(=O)c2cccc(N3C(=O)CCC3=O)c2)o1,inactive
25,COc1cc(/C(=C/c2ccccc2)c2ccccc2)c2c(c1)oc1ccccc12,inactive

row,Structure (SMILES),Potency
1,Cc1c(NC(=O)CSc2nnnn2-c2ccc(C(=O)O)cc2)c(=O)n(-c2ccccc2)n1C,inactive
2,CCOC(=O)N1CCN(CC(=O)c2ccc3c(c2)CCN3)CC1,inactive
3,O=C(Cn1cc(C(=O)c2cccs2)c2ccccc21)NCc1cccs1,inactive
4,COC(=O)c1cc(NC(=O)CN2CCC(C(N)=O)(N3CCCCC3)CC2)cc(C(=O)OC)c1,inactive
5,COc1ccc(CN(C(=O)CSc2nnc(-c3ccc(OC)c(OC)c3)o2)c2ccc(F)cc2)cc1,23.1 µM (active)
6,CS(=O)(=O)N(CC(=O)N1CCc2ccccc2C1)c1ccc(Br)cc1,inactive
7,COc1ccccc1C1CN(Cc2ccccc2O)Cc2ccccc2O1 (stereo not given),inactive
8,COCCNC(=O)Cn1cc(C(=O)c2cccs2)c2ccccc21,inactive
9,CC(C)N1C(=O)C2C(C(=O)NC3CCCCC3)C3C=CC2(O3)C1C(=O)NC1CCCC1 (stereo not given),inactive
10,COC(=O)/C=C(\Oc1ccccc1)C1(O)CCCCC1,inactive
11,COc1cccc2c(N/N=C/c3ccco3)cc(C)nc12,inactive
12,Cn1nc(-c2ccc(Cl)cc2)c2cc(C(=O)NCc3ccco3)sc21,20.6 µM (active)
13,Cc1ccccc1CCN(CC(=O)NC1CCCCC1)C(=O)c1csnn1,inactive
14,c1ccc(-c2nnc3n2NC(c2ccc4c(c2)OCO4)S3)cc1 (stereo not given),inactive
15,COc1ccc(CNC(=O)c2cc(C(=O)C3CC3)c[nH]2)cc1,inactive
16,COc1ccc(C(=O)NC(C)c2nccs2)cc1OC1CCN(C(C)C)CC1 (stereo not given),inactive
17,O=C(Nc1cccc(Cl)c1)c1csnn1,inactive
18,OCCn1c(-c2ccccc2)csc1=Nc1ccccc1,16.4 µM (active)
19,O=C(CSc1nc2ccccc2[nH]1)Nc1nc(-c2ccccc2)c(-c2ccccc2)o1,inactive
20,Cc1ccc(S(=O)(=O)N2CCC(=O)N([C@H](COCc3ccccc3)Cc3ccccc3)CC2)cc1,18.4 µM (active)
21,CC(NS(=O)(=O)c1ccc(Cl)cc1)C(=O)Nc1ccc2c(c1)OCCO2 (stereo not given),inactive
22,CCOC(=O)C1CCCN(C(=O)c2cccc(S(=O)(=O)N3CCOCC3)c2)C1 (stereo not given),inactive
23,COc1ccc(-c2nc3c(s2)CCc2onc(-c4ccc(OC)cc4)c2-3)cc1,16.4 µM (active)
24,NC1=C([N+](=O)[O-])C(c2ccccc2)C2=C(CCCC2=O)O1 (stereo not given),inactive
25,O=C(CCc1ccccc1)NCc1cccnc1,inactive

row,Structure (SMILES),Potency
1,CC(=O)N1c2ccc(S(=O)(=O)N3CCC(C(=O)N4CCN(c5ccccc5)CC4)CC3)cc2CC1C (stereo not given),20.6 µM (active)
2,O=C(CSc1n[nH]c(=O)n1-c1ccccc1)Nc1ccccc1C(F)(F)F,inactive
3,CSc1ccccc1OCc1cc(C(=O)N2C[C@H]3CC[C@H]2C3)no1,inactive
4,COCCNC(=O)Cn1cc2c(n1)CCCCC2,inactive
5,Cc1ccc(S(=O)(=O)C2(S(=O)(=O)c3ccc(C)cc3)CCCC2)cc1,6.51 µM (active)
6,CCOc1ccc(N2CC(C(=O)NCCN3C(=O)S/C(=C\c4cccnc4)C3=O)CC2=O)cc1 (stereo not given),inactive
7,C=C1O[C@@](CO)(n2cnc3c(N)ncnc32)[C@H](O)[C@@H]1O,inactive
8,CS(=O)(=O)N(Cc1ccccc1)c1ccc(C(=O)NN=C2CCCCCC2)cc1,inactive
9,CCOC(=O)CSc1ncc(-c2cccc(Cl)c2)cn1,inactive
10,CC[C@]12c3[nH]c4ccc(OC)cc4c3CCN1C(=O)C(CC(=O)NCCN1CCOCC1)C[C@@H]2C(=O)N1CCN(C(=O)C2CC2)CC1 (stereo not given in full),inactive
11,COc1ccc2[nH]c(=S)cc(C)c2c1,inactive
12,Cc1nc2sc(C(=O)c3ccccc3)c(N)c2c2c1CCCC2,20.6 µM (active)
13,O=C(Cc1ccc(Br)cc1)NCCN1CCOCC1,inactive
14,COc1cc2ccccc2cc1C(=O)Nc1ccc(S(=O)(=O)Nc2cc(C)on2)cc1,inactive
15,COc1ccccc1NC(=O)C1=C(C)Nc2ncnn2C1c1ccc(C)o1 (stereo not given),inactive
16,CC(=O)c1ccc(S(=O)(=O)NCCC(=O)N2CCN(c3ccccn3)CC2)cc1,inactive
17,CCOc1ccc(NC(=O)c2ccccc2NS(C)(=O)=O)cc1,18.4 µM (active)
18,COC(=O)Cc1csc(Nc2c(C)n(C)n(-c3ccccc3)c2=O)n1,inactive
19,Cn1ncc2c(Nc3cccc4ccccc34)ncnc21,inactive
20,CCCc1c(C(=O)Nc2ccc(F)cc2)cnn1-c1ccccc1,14.6 µM (active)
21,CCc1ccc(S(=O)(=O)Nc2ccc(C)c(NS(C)(=O)=O)c2)cc1,inactive
22,COC(C[C@@H](O)[C@H](C)[C@H](O)COCc1ccccc1)OC,inactive
23,CC(=O)NC(c1cccc(F)c1)c1nc(-c2cccc(F)c2)cs1 (stereo not given),inactive
24,CC(C)C1Nc2c(C(=O)O)cccc2C(Nc2ccccc2C(=O)O)C1(C)C (stereo not given),inactive
25,Cc1ccc(CNC(=O)COc2ccc3c(c2)CCC3)cc1,inactive
